Assay results reported in PubChem BioAssay AID1508600 (Functional Genomics Laboratory (NCATS/FGL), 2020).
In all, about 53,000 sequences went through this assay and about 3,700 (7%) were called active. The sample as a whole holds a higher share of actives than the screen did. Unmarked numbers belong to inactive results.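 Rule for the calls: active = gene knockdowns whose robust z-score for IL-1 alpha signal is at least 2 or at most -2, so actives lie on both sides; inactive = the rest.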

Test: Components of the Cytosolic LPS Sensing Pathway: Gene Identification via Genome-wide siRNA Screen;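 note: robust z of the log signal after scaling to non-targeting control siRNA wells of the plate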
Conditions: RAW264.7 macrophages, IL-1a HTRF, actives lie on both sides, screened at 100 nM (by protocol), cells primed 5 h with Pam3CSK4 first
Outline: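 RAW264.7; siRNA 100 nM final, RNAiMAX, 48h 37 degrees C; Pam3CSK4 5 h; LipidA + TransIT-TKO 24 h; IL-1a HTRF; CellTiter-Glo viability; robust z vs negative-control median.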
Work on GGGCAUAUGAGAUUUAUUATT against Trappc2 yielded a z-score of -0.423.
For GGUGUUACAGAUGUACCGATT against Nfkbid, the z-score was 0.0859.
In the case of GCCAUUAAGAUCGCUUACUTT against Selenop, the z-score is reported as -0.432.
GCAAAACUUCGGAUAGUCATT against Gak showed a z-score of 0.382.
In the case of GGGAAUGGCUAAUGUUUAUTT against Stk38l, the z-score is reported as 2.32 (active).
GGAAAUUUUGAACCUGACATT against Setd3 gave a z-score of 0.125.
For GGACAGCUCUCUUUAGUCUTT against Erf, the z-score was -1.78.
Sequence GGAAAUAGACACCAAGAGCTT against Mau2 has a z-score of -1.64.
GGCUGGCAUCACCAUCAAATT against Kit showed a z-score of 0.429.
GCUCAGAGACAAGCAACUGTT against Kcnk7 gave a z-score of 0.247.
With GGCUCUAACUGUGAGAAGATT against Dll3 the z-score was -2.44 (active).
For GGAGCAUCUCCUCAUGGAUTT against Actl11, the z-score was 2.08 (active).
“GUGUUUUACCAUUGGACAUTT against Klra20” showed a z-score of 1.58.
Work on CCAGAUGACAAUGAGUCAGTT against Ss18 yielded a z-score of -0.197.
GGUGACCAGCAAGUCAUGCTT against Chrdl1 showed a z-score of -0.663.
For GGUACAAGAUAUUGUGAAATT against Fgd3, the z-score was 0.0612.
Sequence GGGCAAGGUGUAUUGUCAATT against D830050J10Rik has a z-score of -0.00921.
With CCUCAAAAUGGCUAUGGACTT against 1520401A03Rik the z-score was 0.587.
Sequence GCCGAACGUGUUUAAACUCTT against Psd3 has a z-score of 0.0404.
In the case of CGGGUAAUAAGGAUUUGGGTT against Cadm4, the z-score is reported as 2.05 (active).
For CCCAUUAGAUGCUGAAUAUTT against Stmn1, the z-score was 0.139.
GGACUUGAACUGAAAAGUUTT against D830013H23Rik gave a z-score of 1.01.
GGCUGCUACUUCAGACAGCTT against Pou6f2 showed a z-score of -0.163.
CCUUUUUCUGGAUUGGAAUTT against Klrd1 showed a z-score of -0.00525.
For GGUGAACUUCUUUGGUGCATT against Hsd11b2, the z-score was 0.0519.
Work on GGAGCUCUGGGACAAAUUCTT against Tbx20 yielded a z-score of 1.34.
GGUUCAGAUGUCUGAUAAATT against Mrm3 gave a z-score of 1.43.
For CGAACACUCGUUAAAGAAATT against Krt23, the z-score was 0.247.
In the case of CCUGUGUGUGAAUCUCGUUTT against C1qb, the z-score is reported as 1.11.
For GCAGGCGAUAUAGAAGCAATT against Frg1, the z-score was 0.475.
With GGUAAACGAUGUACAGUUGTT against Notch2 the z-score was 2.6 (active).
With GCACACCAGAUCUACUUCUTT against Cyp2b9 the z-score was 0.3.
GCUUAUGAGAUGAGUGAAUTT against Ccdc43 showed a z-score of -0.209.
With CCCAUGUAAGGAUGUGUCGTT against Frmd5 the z-score was 0.761.
For GGUCAGAGCUCUGGACAAATT against Hsd3b1, the z-score was 4.24 (active).
In the case of GGAGCAGUAUAUCCUACAUTT against Olfr510, the z-score is reported as 2.82 (active).
Work on GGCCAUCAUUGUCACCGUGTT against Adra2a yielded a z-score of 0.955.
Sequence GGUUUUGUCACCAUAGCCATT against 3110040N11Rik has a z-score of -0.762.
For CCUUUGUAACUGGAAUUCUTT against Olfr197, the z-score was 1.74.
For GGAGCUGGAGUACGACUACTT against Tmem30b, the z-score was -0.891.
GGAUGAGUCUUUCUAGUUATT against Nipa1 showed a z-score of -0.337.
With CCUACAGAGUACCCUGUCUTT against Gas2l2 the z-score was -2.56 (active).
In the case of GGCUUCAUAAGAUCAAAGATT against Lca5l, the z-score is reported as -2.88 (active).
CCAUCUACAAACUUUGGCCTT against Sacs gave a z-score of 0.669.
Work on CCAGUAAACCUACAUGUUCTT against Htr3b yielded a z-score of -0.024.
With GGCAGAUACUUCUCUGGAGTT against Sdc4 the z-score was -0.498.
For CCGCACAUGCUCUCAAAUATT against Polr3d, the z-score was -1.25.
GGGAUUGGUUAUUUUACAUTT against Trmt12 showed a z-score of -0.578.
Work on CCUCAAUGAAGACCCAUUATT against Kif1b yielded a z-score of -1.35.
GGGAUCAAGUUAAAUAGACTT against Snhg16 showed a z-score of -0.184.
For GGAGCAACAGAGAUUUCUUTT against Sergef, the z-score was 2.07 (active).
With GGACUAUUGUCUCAUUUGATT against Olfr1189 the z-score was 1.04.
GGUCAUGAAUUACUAUUCCTT against Cyth2 showed a z-score of 1.02.
In the case of CGUGCCAUAAUACACUAUCTT against Gng5, the z-score is reported as 2.79 (active).
With CCUAAAGUCUCUGAAUCAGTT against Fyb the z-score was 0.45.
With GCUAAGACACGAUAAACUUTT against Yes1 the z-score was 1.34.
For GGCCACCGUUCAAAAAAUUTT against Dctn5, the z-score was -0.226.
Sequence GGCAUUGGUUCCUACAAGATT against Gm773 has a z-score of -0.118.
In the case of GGAAGAGGUGAAUGAUAAATT against Bmi1, the z-score is reported as 1.51.
GUCUUAUACACGUGUGGACTT against Cklf showed a z-score of -0.198.
With GGCACUUCUUAAUCCCACATT against Nfe2 the z-score was -2.41 (active).
Work on GGAGUUUAAGAAGACGCACTT against Slc26a3 yielded a z-score of 1.62.
Sequence CCCAUUGGAACUGCUGUAATT against Metrnl has a z-score of 0.932.
Work on GCACCAUUUGAGUUUUUCUTT against Vmn1r8 yielded a z-score of -0.578.
Work on CGGUAUUUGUCUGUAUCCUTT against Npc2 yielded a z-score of -1.71.
CCCACUUAUAUAUGUAGUUTT against Wdyhv1 gave a z-score of 0.282.
With GGCUUCAAAACAUUUUCAGTT against Kansl1l the z-score was 2.81 (active).
For GGAACUCUGUAGACAGAAUTT against Lpin1, the z-score was 0.705.
For GGACAGUAAUAUGAUGAGCTT against Lzts1, the z-score was -0.943.
GAAUCCGAGAUACGAGCCUTT against H2-D4 gave a z-score of 0.0829.
With “GGAUGAGAAACCAUUUAAATT against Oas1f” the z-score was -1.08.
GGUGGAGAAGCUCAUUGCUTT against Zap70 showed a z-score of 0.444.
Work on GCAUCGUGCAGAAUUUUGCTT against Ephb1 yielded a z-score of -1.04.
Sequence GGCCAUACGGACCAUGUAUTT against Slc25a19 has a z-score of -1.25.
GCUGUGUUAGGAUUGUCCATT against Olfr553 gave a z-score of 0.252.
In the case of GGAUGUGAUGAAGUUGGCCTT against Olfr78, the z-score is reported as -1.96.
Sequence GGGAAAGACUCAAGGUCCUTT against Olfr586 has a z-score of 0.774.
In the case of GCUCCGUAAGAAGUCUCGUTT against Dhx16, the z-score is reported as -0.676.
For GCAAACGGACACUUGGAAUTT against Hmx1, the z-score was -0.9.
With GGCACUCUCAGCUUUUGACTT against Olfr2 the z-score was -2.43 (active).
Work on GGAACUUGUACAAAUAGGATT against Lpcat1 yielded a z-score of 0.587.
In the case of GGACAAAAGAUUCUUCAUCTT against Map1b, the z-score is reported as 2.93 (active).
With GCAGAAAGAAACGUAAAUGTT against Dhx57 the z-score was 0.464.
For GGAAAAGGUGACCUGUCUCTT against Slc44a1, the z-score was -1.77.
Sequence GACCACCAGAAAGUUUCACTT against Lfng has a z-score of 0.339.
With GGGAAACUCUCAGAUGAAGTT against Sh2d7 the z-score was -1.9.
GGCACCUUAAUGCUGACUUTT against Sdc4 gave a z-score of -0.694.
For GCUGCUCGUUAAAGCCGGATT against Ankrd6, the z-score was 2.92 (active).
Work on GCUGUUCGUGAGGAUAACCTT against Yipf1 yielded a z-score of 1.2.
Sequence CGACUUCAUAAGGUAUGCATT against Tnfrsf22 has a z-score of -0.793.
In the case of GGGCUGUAUUUCUUUACCCTT against Mrgprb2, the z-score is reported as 0.508.
In the case of UUGUUCAAGAGCUAGAGAUTT against Atg2a, the z-score is reported as 0.811.
GGAGGUUGCUACAUGGUUATT against Amz1 gave a z-score of -0.644.
In the case of GGACGCAGACAGGACAAAATT against Parp2, the z-score is reported as 2.16 (active).
Work on AGCCGAUCCUGUGCCUGUUTT against Dnph1 yielded a z-score of 0.592.
For CGAUUGUCGGGUUUUGUUUTT against Nutf2, the z-score was -2.53 (active).
For GGCCUCCAAAUGAACAGCATT against Trmt61a, the z-score was -0.365.
Work on GGUGUCCACGGUGGUUUGATT against Pfn1 yielded a z-score of -0.268.
Work on GCAUGAAGUUGCACAUCCCTT against Cox8b yielded a z-score of -0.42.
GGAUUGAAGCAGGCAGCUUTT against Purb showed a z-score of -0.787.
With GGUAGAGCGCAAGAAGGCATT against Nol12 the z-score was 1.23.
With GGAAGAAGAUCACCAUCAUTT against Ifi204 the z-score was -2.64 (active).
Work on GGAAGAACUAGAGUCAUAUTT against Eps8l1 yielded a z-score of -0.0721.
With “GGAAACCGUUUUUUUUUUCTT against Appbp2” the z-score was 2.16 (active).
GGACUUUGUGGAGAAUGUCTT against Cyp1a2 gave a z-score of -0.876.
In the case of CCAUCAAGCGAUUUGUGGUTT against Rnf103, the z-score is reported as -0.156.
For CCUUCAGUGGUUUGAACCGTT against Dnd1, the z-score was 2.59 (active).
